According to PubChem BioAssay (EPA / NIEHS):
The source made the active and inactive calls. How the source made its calls: active means hit-call score of the fitted dose curve at least 0.9, where 1 is the maximum; inactive means score below 0.9.

Assays:
[1] = read-out: Matrix Metallopeptidase 9 (MMP9), MMP9 (gene 4318); assay: BSK_KF3CT_MMP9: BioMAP Diversity Plus: KF3CT Assay for Matrix Metallopeptidase 9 (MMP9) Biomarker Activity (AID 2283074); conditions: primary human keratinocytes with fibroblasts; actives raise or lower the signal;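 on AC50: MMP9 protein level quantified by ELISA in the co-culture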
Outline: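 Human keratinocyte/foreskin fibroblast co-culture; compound added; 24 h; MMP-9 by ELISA; bidirectional fit vs DMSO baseline.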

[2] = read-out: urokinase plasminogen activator (uPA), PLAU (gene 5328); assay: BSK_KF3CT_uPA: BioMAP Diversity Plus: KF3CT Assay for urokinase plasminogen activator (uPA) Biomarker Activity (AID 2283075); conditions: primary human keratinocytes with fibroblasts; actives raise or lower the signal
Outline: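 ELISA readout of uPA, analyzed for signal gain or loss relative to DMSO, from a human primary keratinocyte–foreskin fibroblast co-culture measured 24 h after chemical treatment.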

CD40, CD40 (gene 958) [3] = assay: BSK_LPS_CD40: BioMAP Diversity Plus: LPS Assay for CD40 Biomarker Activity (AID 2283076); conditions: primary human HUVEC with PBMC; actives raise or lower the signal
Outline: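 In the LPS system of human endothelial cells with peripheral blood mononuclear cells, CD40 levels were read by ELISA 24 h post-treatment. Signal changes in either direction were fitted against the DMSO baseline, with parallel SRB protein staining.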

[4] = read-out: E-selectin (Homo sapiens) (UniProt P16581); assay: BSK_LPS_Eselectin: BioMAP Diversity Plus: LPS Assay for Eselectin Biomarker Activity (AID 2283077); conditions: primary human HUVEC with PBMC; actives raise or lower the signal
Outline: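 E-selectin ELISA on LPS-stimulated endothelial cell/PBMC co-cultures, read 24 h post-treatment; gains and losses fitted against DMSO. Parallel SRB staining (0.1% SRB after 10% TCA fixation, 560 nm) flags overt cytotoxicity.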

[5] = read-out: Interleukin-8 (IL8), CXCL8 (gene 3576); assay: BSK_LPS_IL8: BioMAP Diversity Plus: LPS Assay for Interleukin-8 (IL8) Biomarker Activity (AID 2283078); conditions: primary human HUVEC with PBMC; actives raise or lower the signal
Outline: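 ELISA read-out of IL-8 after 24 h chemical treatment of LPS-activated endothelial/PBMC human primary co-cultures. Changes either up or down relative to DMSO; overt cytotoxicity checked by sulforhodamine B staining in parallel wells.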

[6] = BSK_LPS_SRB: Viability Assessment in the BioMAP Diversity Plus: LPS Assay (AID 2283079); conditions: primary human HUVEC with PBMC;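 further: total protein by sulforhodamine B absorbance as a cytotoxicity measure; measured one day after compound addition; fitted in both directions against DMSO so loss or gain of signal counts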
Outline: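 SRB viability endpoint: cells fixed with 10% TCA, stained with 0.1% SRB, read at 560 nm, 24 h post-dose. HUVEC/PBMC co-culture; signal change in either direction scored relative to DMSO.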

[7] = read-out: Interleukin-1 alpha (IL1a), IL1A (gene 3552); assay: BSK_LPS_IL1a: BioMAP Diversity Plus: LPS Assay for Interleukin-1 alpha (IL1a) Biomarker Activity (AID 2283080); conditions: primary human HUVEC with PBMC; actives raise or lower the signal
Outline: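 Readout is IL-1a level by ELISA, 24 h post-dose, fitted as gain or loss relative to DMSO. System: LPS-activated human primary co-culture of vascular endothelium and peripheral blood mononuclear cells, with parallel SRB total-protein cytotoxicity.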

[8] = read-out: Monocyte Chemoattractant Protein-1 (MCP1), CCL2 (gene 6347); assay: BSK_LPS_MCP1: BioMAP Diversity Plus: LPS Assay for Monocyte Chemoattractant Protein-1 (MCP1) Biomarker Activity (AID 2283081); conditions: primary human HUVEC with PBMC; actives raise or lower the signal
Outline: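 Secreted MCP-1 read by ELISA at 24 h post-dosing in an LPS-activated co-culture of endothelial cells with peripheral blood mononuclear cells. Fits run in both directions, DMSO as baseline; parallel SRB staining tracks overt cytotoxicity.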

[9] = BSK_LPS_PGE2: BioMAP Diversity Plus: LPS Assay for Prostaglandin E2 (PGE2) Biomarker Activity (AID 2283082); conditions: primary human HUVEC with PBMC; actives raise or lower the signal;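 on AC50: secreted prostaglandin E2 measured by ELISA in LPS-stimulated co-culture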
Outline: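 HUVEC plus human PBMC co-culture stimulated with LPS; secreted PGE2 quantified by ELISA 24 h after chemical dosing. Activity fitted bidirectionally against DMSO baseline; parallel SRB staining (0.1% SRB after 10% TCA fixation, 560 nm) flags overt cytotoxicity.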

[10] = read-out: Macrophage colony-stimulating factor (MCSF), CSF1 (gene 1435); assay: BSK_LPS_MCSF: BioMAP Diversity Plus: LPS Assay for Macrophage colony-stimulating factor (MCSF) Biomarker Activity (AID 2283083); conditions: primary human HUVEC with PBMC; actives raise or lower the signal
Outline: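 Bidirectional fitting against DMSO was applied to M-CSF levels read by ELISA at 24 h post-dose. The system pairs human umbilical vein endothelium with peripheral blood mononuclear cells; parallel SRB staining tracked cytotoxicity.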

[11] = read-out: Tissue Factor, F3 (gene 2152); assay: BSK_LPS_TissueFactor: BioMAP Diversity Plus: LPS Assay for Tissue Factor Biomarker Activity (AID 2283084); conditions: primary human HUVEC with PBMC; actives raise or lower the signal
Outline: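 Compound was added to an endothelial cell/PBMC co-culture, and after 24 h tissue factor (CD142) was read by ELISA. Gain or loss of signal was fitted against a DMSO baseline, and parallel SRB staining (560 nm) tracked overt cytotoxicity.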

[12] = read-out: Tumor necrosis factor (Homo sapiens) (UniProt P01375); assay: BSK_LPS_TNFa: BioMAP Diversity Plus: LPS Assay for Tumour Necrosis Factor alpha (TNFa) Biomarker Activity (AID 2283085); conditions: primary human HUVEC with PBMC; actives raise or lower the signal
Outline: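 Human umbilical vein endothelial cells co-cultured with PBMC and stimulated with LPS. TNFa was measured by ELISA 24 h after chemical dosing, fitted bidirectionally relative to DMSO.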

CD38, CD38 (gene 952) = assay: BSK_SAg_CD38: BioMAP Diversity Plus: SAg Assay for CD38 Biomarker Activity (AID 2283087); conditions: primary human HUVEC with PBMC; actives raise or lower the signal
Outline: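 Human HUVEC plus PBMC co-culture stimulated with superantigen; CD38 measured by ELISA 24 h after chemical dosing. Fluorescence read-out, bidirectional fit against DMSO; cytotoxicity tracked in parallel by SRB and Alamar Blue.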

CD40, CD40 (gene 958) [13] = assay: BSK_SAg_CD40: BioMAP Diversity Plus: SAg Assay for CD40 Biomarker Activity (AID 2283088); conditions: primary human HUVEC with PBMC; actives raise or lower the signal
Outline: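 CD40 is measured by fluorescence ELISA in an endothelial/PBMC primary human co-culture at 24 h post-dose. Fitting is bidirectional, DMSO baseline. Parallel SRB staining (560 nm) flags cytotoxicity.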

CD69, CD69 (gene 969) = assay: BSK_SAg_CD69: BioMAP Diversity Plus: SAg Assay for CD69 Biomarker Activity (AID 2283089); conditions: primary human HUVEC with PBMC; actives raise or lower the signal
Outline: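 Values derive from bidirectional fitting relative to DMSO vehicle. Cells: umbilical vein endothelium plus peripheral blood mononuclear cells, treated 24 h before fluorescent ELISA for CD69.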

[14] = read-out: Monocyte Chemoattractant Protein-1 (MCP1), CCL2 (gene 6347); assay: BSK_SAg_MCP1: BioMAP Diversity Plus: SAg Assay for Monocyte Chemoattractant Protein-1 (MCP1) Biomarker Activity (AID 2283090); conditions: primary human HUVEC with PBMC; actives raise or lower the signal
Outline: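 MCP-1 levels in the endothelial–PBMC SAg co-culture were quantified by ELISA at 24 h post-dosing; both increases and decreases versus DMSO scored. Cytotoxicity monitored by SRB total protein in parallel cultures.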

[15] = read-out: E-selectin (Homo sapiens) (UniProt P16581); assay: BSK_SAg_Eselectin: BioMAP Diversity Plus: SAg Assay for Eselectin Biomarker Activity (AID 2283091); conditions: primary human HUVEC with PBMC; actives raise or lower the signal
Outline: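 Cell-surface E-selectin is read by ELISA at 24 h in the SAg co-culture of HUVEC and PBMC. Curves are fitted in both directions relative to DMSO. Parallel SRB total-protein staining tracks overt toxicity.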

[16] = read-out: Monokine induced gamma interferon (MIG), CXCL9 (gene 4283); assay: BSK_SAg_MIG: BioMAP Diversity Plus: SAg Assay for Monokine induced gamma interferon (MIG) Biomarker Activity (AID 2283092); conditions: primary human HUVEC with PBMC; actives raise or lower the signal
Outline: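 Values reflect bidirectional fitting of ELISA-measured MIG against DMSO vehicle, taken 24 h after dosing of a co-culture of human umbilical vein endothelial cells and peripheral blood mononuclear cells.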

[17] = BSK_SAg_PBMCCytotoxicity: PBMC Cytotoxicity Assessment in the BioMAP Diversity Plus: SAg Assay (AID 2283093); conditions: primary human HUVEC with PBMC;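 further: PBMC viability measured as Alamar Blue reduction fluorescence at 546/580 nm; fitted both ways against DMSO so a hit may be loss or gain of signal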
Outline: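 Compound added to 75,000 PBMC/well for 1 h; SEB and TSST-1 then added at 20 ng/mL final each; 90 h incubation; Alamar Blue 6 h; read 546/580 nm ex/em. Activity fitted bidirectionally relative to DMSO baseline.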

Measured: AC50

Chain of Tumor necrosis factor (Homo sapiens) (P01375 whole entry, looked up): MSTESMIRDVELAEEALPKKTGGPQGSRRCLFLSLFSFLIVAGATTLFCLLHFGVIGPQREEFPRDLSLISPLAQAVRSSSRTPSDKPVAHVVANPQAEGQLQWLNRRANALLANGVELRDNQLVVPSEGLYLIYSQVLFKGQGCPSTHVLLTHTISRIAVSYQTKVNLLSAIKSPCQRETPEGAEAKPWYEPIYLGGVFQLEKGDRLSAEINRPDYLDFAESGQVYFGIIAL
Chain of E-selectin (Homo sapiens) (P16581 whole entry, looked up): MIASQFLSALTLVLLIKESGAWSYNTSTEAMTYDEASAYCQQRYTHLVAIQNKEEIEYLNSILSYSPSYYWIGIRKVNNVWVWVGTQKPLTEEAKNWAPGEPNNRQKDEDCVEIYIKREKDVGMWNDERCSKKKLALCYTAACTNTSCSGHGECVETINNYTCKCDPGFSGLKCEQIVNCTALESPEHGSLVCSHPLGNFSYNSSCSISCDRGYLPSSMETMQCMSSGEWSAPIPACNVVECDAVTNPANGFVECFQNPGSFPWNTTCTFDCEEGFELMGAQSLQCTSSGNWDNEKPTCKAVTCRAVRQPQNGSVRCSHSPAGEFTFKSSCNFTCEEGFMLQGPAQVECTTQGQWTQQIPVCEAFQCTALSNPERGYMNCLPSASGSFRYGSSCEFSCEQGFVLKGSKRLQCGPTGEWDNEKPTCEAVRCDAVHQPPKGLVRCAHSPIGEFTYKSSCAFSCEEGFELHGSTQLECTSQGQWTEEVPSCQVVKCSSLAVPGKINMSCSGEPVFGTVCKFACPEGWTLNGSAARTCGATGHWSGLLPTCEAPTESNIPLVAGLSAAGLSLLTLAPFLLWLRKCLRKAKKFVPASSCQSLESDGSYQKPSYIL

c1ccc(NNc2ccccc2)cc1
active: [9] 10.6 µM
inactive: all other assays above

[As]#[In]
inactive: all assays above

Cc1cc(N=Nc2ccccc2C)ccc1N
active: [1] 19.9 µM | [2] 39.2 µM | [6] 9.83 µM | [9] 3.97 µM | CD38, CD38 (gene 952) 32.4 µM | CD40, CD40 (gene 958) [13] 30.7 µM | [14] 20 µM | [15] 4.75 µM
inactive: all other assays above

C[C@]12C=CC3=C4CCC(=O)C=C4CC[C@H]3[C@@H]1CC[C@@H]2O
active: CD40, CD40 (gene 958) [3] 20 µM | [4] 4.37 µM | [9] 7.31 µM | [10] 9.08 µM | CD38, CD38 (gene 952) 4.63 µM | CD40, CD40 (gene 958) [13] 9.73 µM
inactive: all other assays above
